Most compounds without a hit are left out; they make up all but 1.1% or so of the library.
CXXC DNA block: inhibitors of human MLL CXXC domain-DNA interaction; Q03164; MLL-CXXC / FITC-HOXA9 DNA fluorescence polarization; Potency, µM (top dose mostly 115 µM), for the others: at the highest dose activity change, negative = inhibition, usual class: inhibitors; actives 0.037% (n = 290,000); active = well fitted inhibition curve with a large enough effect in the polarisation, with a control signal flat, not every such curve was filed as active; inconclusive = small, poorly fitted or top-dose-only effect, or effect the other way, or a change in a side signal; inactive = no such curve, though single readings can be large or run the other way; the % refers to the polarisation; also: potency is read from the fitted curve at half-maximal effect
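Fluorescence polarization: 7 uM MLL-CXXC (stock) preincubated 5 min with compounds, then 50 nM fluorescein-HOX-A9 DNA (stock) added; 30 min ambient. Buffer 50 mM Tris-HCl pH 7.5, 50 mM NaCl, 1 mM DTT, 0.05% BSA.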
hERG WT inh: inhibitors of human wildtype KCNH2 potassium channel. actives 0.37% (n = 340,000). activity change, % at 1.84 µM. Q12809. U2OS, BacMam KCNH2, thallium flux FluxOr; stronger effect = lower value;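 active = maximum activity change below -70%; inconclusive = maximum activity change between -70% and -50%; inactive = maximum activity change above -50%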; also: % is scaled to controls: 0 for no effect and ±100 for the full control effect
Target sequence (Q12809 whole entry, looked up): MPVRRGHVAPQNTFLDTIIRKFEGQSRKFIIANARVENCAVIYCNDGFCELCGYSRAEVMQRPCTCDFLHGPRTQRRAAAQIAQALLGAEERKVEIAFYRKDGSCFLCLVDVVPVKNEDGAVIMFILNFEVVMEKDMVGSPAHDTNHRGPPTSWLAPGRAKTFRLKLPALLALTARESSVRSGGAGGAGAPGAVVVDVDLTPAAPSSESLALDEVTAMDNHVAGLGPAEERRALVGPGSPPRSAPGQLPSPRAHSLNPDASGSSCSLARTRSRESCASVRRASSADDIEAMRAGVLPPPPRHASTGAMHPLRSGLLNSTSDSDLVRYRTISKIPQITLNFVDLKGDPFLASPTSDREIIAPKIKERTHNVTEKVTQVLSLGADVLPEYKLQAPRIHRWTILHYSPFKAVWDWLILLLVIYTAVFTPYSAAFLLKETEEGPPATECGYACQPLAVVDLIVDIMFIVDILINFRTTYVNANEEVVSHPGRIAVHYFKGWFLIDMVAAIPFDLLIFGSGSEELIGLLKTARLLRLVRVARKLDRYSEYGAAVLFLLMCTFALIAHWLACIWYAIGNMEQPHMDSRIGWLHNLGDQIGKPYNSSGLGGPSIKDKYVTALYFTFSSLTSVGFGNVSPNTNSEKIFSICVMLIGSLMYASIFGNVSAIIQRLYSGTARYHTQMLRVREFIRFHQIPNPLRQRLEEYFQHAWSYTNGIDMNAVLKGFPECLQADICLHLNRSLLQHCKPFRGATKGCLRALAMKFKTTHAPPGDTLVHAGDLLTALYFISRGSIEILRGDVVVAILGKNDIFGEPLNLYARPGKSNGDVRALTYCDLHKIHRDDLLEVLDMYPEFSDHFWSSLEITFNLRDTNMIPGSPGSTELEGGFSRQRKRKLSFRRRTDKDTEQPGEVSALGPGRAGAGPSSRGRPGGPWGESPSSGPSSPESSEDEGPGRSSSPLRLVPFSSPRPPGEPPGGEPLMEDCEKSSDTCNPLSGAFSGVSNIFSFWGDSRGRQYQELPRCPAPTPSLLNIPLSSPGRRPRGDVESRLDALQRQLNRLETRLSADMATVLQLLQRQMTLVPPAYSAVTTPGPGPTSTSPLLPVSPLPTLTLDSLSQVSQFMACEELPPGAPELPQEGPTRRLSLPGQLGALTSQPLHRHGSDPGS
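U2OS cells were transduced with wild-type KCNH2 virus (2.03 x 10^8 / mL) for 4 h at room temperature, then cultured overnight at 37 C. Thallium flux was read with FluxOr dye. Rate constants were normalized to DMSO controls.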
KCNH2 3.1 block: inhibitors of human KCNH2 3.1 potassium channel isoform; U2OS KCNH2 3.1, thallium flux FluxOr; stronger effect = lower value; activity change, % (tested at about 1.8 µM); actives 0.95% (n = 340,000); AID 720553;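 active = maximum activity change below -70%; inconclusive = maximum activity change from -70% to -50%; inactive = maximum activity change above -50%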;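 also: thallium influx rate constant from kinetic fluorescence after stimulation buffer; % is scaled to controls: 0 for no effect and ±100 for the full control effect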
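Thallium flux via FluxOr fluorescence (Red40 quencher, 45 min loading) in U2OS cells virally expressing the KCNH2 3.1 isoform (1.77 x 10^8 /mL virus, overnight at 37 C). Rate constants from 2-min kinetic reads post-stimulation, normalised to positive and negative controls.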
Menin-MLL TR inh: inhibitors of human menin-MLL interaction, mutant MLL peptide; Potency, µM (titrated, usually from 61.6 µM), without a hit: at the highest dose FP activity change, negative = inhibition, hits mostly inhibitors; Menin + Texas Red MLL mutant peptide, fluorescence polarization; O00255; AID 1768; actives 0.23% (n = 270,000); active = well fitted inhibition curve with a large enough effect in the polarisation, with a control signal flat, not every such curve was filed as active; inconclusive = small, poorly fitted or top-dose-only effect, or effect the other way, or a change in a side signal; inactive = no such curve, though single readings can be large or run the other way; the % refers to the polarisation; also: potency is read from the fitted curve at half-maximal effect; % of control where 0% means no effect
Menin MLL FP FL: inhibitors of human menin-MLL interaction, wild-type MLL peptide; 290,000 tested, under 10 active; FP activity change, % at 61.4 µM; Fluorescence polarization, fluorescein-MLL peptide displacement from menin; active = well fitted curve in the direction sought with a large enough effect in the polarisation, not every such curve was filed as active; inconclusive = small, poorly fitted or top-dose-only effect, or effect the other way, or a change in a side signal; inactive = no such curve, though single readings can be large or run the other way; the % refers to the polarisation; also: % of control where 0% means no effect
* = called active by the depositor; i = inactive; ? = inconclusive; / = no result given; [ ] = another dose, or the depositor's remark.

SMILES	CXXC DNA block	hERG WT inh	KCNH2 3.1 block	Menin-MLL TR inh	Menin MLL FP FL
O=C(NCCN1CCN(c2ccc([N+](=O)[O-])cc2)CC1)NCc1ccccc1	13.7%	-10.2	-73.4*	2.0%	2.0
COc1ccc(CN2C(=O)C(CC(=O)NCc3cccs3)CC(C(=O)N(C)C)=C2C)cc1 (stereo not drawn)	/	-1.1	6.7	/	/
Cc1cc(F)c(F)c(C(=O)N2CCC(C)CC2)c1Cl	4.8%	1.4	-135.0*	-19.3%	1.0
NS(=O)(=O)c1ccc(N=Nc2c(-c3ccccc3)[nH]n(-c3nc(-c4ccccc4)cs3)c2=O)cc1	-1.3%	-33.2	-84.2*	?	2.8
COc1ccc2nc(Cl)c(C=O)c(N3CCOCC3)c2c1	/	-2.6	9.1	/	/
Cc1ccccc1C(=O)Nc1c(C(=O)N(CCN(C)C)Cc2ccco2)oc2ccccc12	-3.1%	-92.3*	-84.2*	-7.9%	0.0
C=CCOC(=O)C(C#N)c1nc2ccccc2nc1N1CCN(Cc2ccccc2)CC1 (stereo not drawn)	3.1%	?	-87.0*	?	?
O=c1[nH]n(-c2ccccc2)c(=O)c(Cl)c1Cl	0.2%	-14.6	17.4	12.6µM*	1.7
Cc1cccc(OCC(O)Cn2c(=N)n(Cc3ccccc3)c3ccccc32)c1 (stereo not drawn)	-9.0%	4.2	-4.6	/	-3.3
CC1=NN(c2cccc(F)c2)C(=O)/C1=C/c1ccc(N(C)C)cc1	?	-2.1	-4.4	22.4µM*	-14.1
COC(=O)c1c(C)[nH]c(C)c1-c1cccc([N+](=O)[O-])c1	-0.3%	-2.4	-9.8	41.6%	2.4
CSc1ccc2c(c1)C(N1CCN(C)CC1)Cc1ccc(F)cc1S2 (stereo not drawn)	/	?	-94.1*	/	/
O=C(CN(C(=O)c1csnn1)c1ccc(Cl)cc1)NCCc1ccccc1	-8.8%	-1.6	15.6	45.1%	-0.8
O=C(CN1CCN(c2ncc(C(F)(F)F)cc2Cl)CC1)N1CCN(c2ncc(C(F)(F)F)cc2Cl)CC1	5.6%	-38.2	-34.6	?	1.5
N[C@@H](Cn1cc(F)c(=O)[nH]c1=O)C(=O)O	/	/	/	6.8%[24.8 µM]	-5.7
Cc1cc(C)c(-c2csc(NC(=O)/C=C/c3cccs3)n2)c(C)c1	-3.1%	-4.3	-77.5*	-26.1%	0.7
COc1ccc(C(=O)N2CCc3[nH]nc(-c4ccccc4)c3C2)cc1	2.3%	-1.3	-5.9	3.3%	-2.0
C=CCn1c(SCc2cccnc2)nnc1-c1ccncc1	-4.6%	8.0	-3.3	-3.6%	-2.0
Cc1nnc(SCC(=O)Nc2cc(S(=O)(=O)N3CCCC3)ccc2Cl)n1C1CC1	/	1.0	-96.7*	/	/
COc1ccc(Cn2c(CCC(=O)O)nc3cccnc32)cc1	4.2%	-3.8	-72.4*	7.7%	-0.7
CC(C)(C)NC(=O)NC(=O)CN1CCCc2ccccc21	5.5%	5.5	-88.1*	6.9%	-0.3
O=C(CN1CCN(Cc2ccccc2)CC1)N/N=C/C=C/c1ccccc1[N+](=O)[O-]	3.6%	7.9	-0.6	-11.0%	-0.2
CCN(CC)c1ccc(S(=O)(=O)N2CCOCC2)cc1NC(=O)CSc1nncs1	/	-215.2*	-186.6*	/	/
O=C(Nc1ccc(OC(=O)c2ccccc2)c(-c2nc3ccccc3s2)c1)c1ccccc1	51.3%	1.6	-5.7	17.8µM*	1.6
CCN(CC)c1ccc(S(=O)(=O)N2CCOCC2)cc1NC(=O)c1cc(=O)c2ccccc2o1	6.7%	0.2	-74.5*	11.6%	5.2
SMILES	CXXC DNA block	hERG WT inh	KCNH2 3.1 block	Menin-MLL TR inh	Menin MLL FP FL
COC(=O)c1ccc(OCC2c3cc(OC)c(OC)cc3CCN2C(C)=O)cc1 (stereo not drawn)	3.4%	-12.7	8.3	-17.9%	-0.2
Cc1cccc(-n2c(N)cc(=O)nc2SCC(=O)Nc2ccccc2)c1	4.3%	-143.7*	-178.9*	0.5%	1.8
COc1ccccc1-c1cn[nH]c1-c1ccc(O)cc1O	3.3%	-7.3	-116.2*	2.0%	0.1
COC(=O)c1oc2ccc(Br)cc2c1NC(=O)c1ccccc1	0.7%	7.7	-21.0	28.2µM*	4.4
COc1cc(C(=O)N(Cc2cccnc2)Cc2cc3cc4c(cc3[nH]c2=O)OCCO4)cc(OC)c1OC	13.5%	0.2	7.9	17.8µM*	-0.7
COc1ccccc1NCCC(=O)OCC(=O)Nc1ccccc1F	/	-4.8	6.4	/	/
Cc1ccc(-c2nc(NC(=O)c3nn(C)cc3[N+](=O)[O-])sc2C)cc1	26.4%	3.0	-32.5	/	1.1
COC(=O)c1c(C)[nH]c(C(=O)COC(=O)CCNS(=O)(=O)c2cccc(C(F)(F)F)c2)c1C	/	-26.8	-15.2	/	/
OCC1NCC(O)C(O)C1O (stereo not drawn)	-2.2%	/	/	6.2%	2.2
CC(C)COc1ccc(C(=O)Nc2ccc([N+](=O)[O-])cc2)cc1	-0.8%	6.0	-11.5	7.2%	-0.9
CC(=O)OCC1OC(C#Cc2ccc(F)cc2F)C=CC1OC(C)=O (stereo not drawn)	/	/	/	-26.5%[11.7 µM]	-4.7[11.7 µM]
CCCNC(=O)OC[C@@H]1O[C@H](CCO/N=C(\C)CCC(=O)OC[C@@H]2O[C@H](c3ccccc3)C=C[C@@H]2Oc2ccc(OC)cc2)C=C[C@@H]1Oc1ccc(OC)cc1	/	/	/	-7.3%[11.7 µM]	0.2[11.7 µM]
COc1cc(OC)c(NC(=S)NCc2ccc(F)cc2)cc1Cl	-3.2%	-27.8	-106.5*	7.1%	5.6
COc1ccc(NC(=O)c2ccc3[nH]c(=O)c(=O)[nH]c3c2)c(OC)c1	-14.5%	8.0	1.2	3.6%	4.6
COc1ccc(CCNC(=O)C2CC3Cn4c(nc5cc(Cl)c(Cl)cc54)C3N2C)cc1 (stereo not drawn)	40.9%	-252.1*	-13.3	/	3.4
COc1ccc(C(=O)COC(=O)/C=C/c2ccc(S(=O)(=O)Nc3cccc(S(N)(=O)=O)c3)cc2)cc1	-0.4%	-12.2	-4.4	?	1.6
CN(CC(=O)Nc1ccccc1Br)C(=O)c1ccc(COc2ccccc2)cc1	-4.9%	-24.7	-16.4	/	/
CCCN1CCC(CCOc2ccccc2)(C(=O)OCC)CC1	-1.1%	20.5	-20.9	-5.7%	1.6
CC(CCN1CCC(n2nccc2NC(=O)c2ccccc2Cl)CC1)c1ccccc1 (stereo not drawn)	11.8%	?	-98.6*	/	/
COC(=O)C1=C(C(=O)OC)[C@@H]2Nc3ccccc3[C@@]23C[C@@H](C(=O)OC)N(S(=O)(=O)c2ccc(Br)cc2)C3=N1	/	/	/	4.1%[11.7 µM]	-1.5[11.7 µM]
CC(=O)c1ccc(N2CCN(C(=O)c3nn(Cc4ccccc4)c(=O)c4ccccc34)CC2)cc1	17.3%	?	-86.0*	2.3%	2.6
O=S(=O)(c1ccc(Cl)nc1)N1CCCc2ccccc21	-1.1%	2.6	4.0	-6.4%	7.2
OC[C@@H]1OC(O)[C@H](O)[C@H](O)[C@H]1O (stereo partly drawn)	/	/	/	-12.7%	-2.0
COC(=O)c1c(NC(=O)c2cccc(S(=O)(=O)N3CCN(C)CC3)c2)sc(C)c1C	/	-11.0	8.8	/	/
O=C(CCCCn1c(=S)[nH]c2ccsc2c1=O)NCc1ccco1	1.8%	-13.8	-71.5*	2.4%	-1.5
CSc1ccc(CN2CCN(Cc3ccc([N+](=O)[O-])cc3)CC2)cc1	4.2%	-111.8*	-110.1*	-17.3%	-2.5
COc1ccccc1CNC(=O)Cn1nnnc1CN(C)C(C)C	-15.3%	1.5	14.7	-6.1%	0.8
Cc1cc(NC(=O)CCCN2C(=O)c3cccnc3C2=O)ccc1Br	5.7%	-14.0	-72.0*	1.7%	2.3
